# From PubChem BioAssay
# The list is not random: actives were taken first. Their share in the collection is about 7.3%.
# KinaseGlo FLuc: Kinase-Glo luciferase inhibition (counter-screen); 200,000 tested, 0.28% active; Kinase-Glo luciferase, ATP luminescence, 8 min; Potency, µM (highest dose often 38.3 µM), actives largely listed as inhibitors; Q27757; further: nearly all actives have a fitted effect of over 60% in size
#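 Compounds were added to a substrate mix at pH 7.2 (50 mM imidazole, 10 uM ATP, within the enzyme's linear range), followed by Kinase-Glo detection reagent; luminescence was measured after 8 minutes at ambient temperature.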
# Rab9 prom act: activates the Rab9 promoter; Potency, µM (top dose mostly 9.22 µM), usual class: activators; 320,000 tested, 2.8% active; Huh7 Rab9 promoter-luciferase reporter, luminescence, 24 h; further: nearly all actives have a fitted effect of over 60% in size
#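 Luciferase signal after 10 min detection reagent at ambient indicates Rab9 promoter upregulation; stably transfected Huh7 cells were treated 24 h with compound in DMSO at 37 °C, 5% CO2.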
# ELG1 genotoxic: induces genotoxicity in HEK293T cells with luciferase-tagged ELG1 | HEK293T ELG1-luciferase reporter, luminescence, 16 h | 330,000 tested, 1.3% active | Potency, µM (top dose mostly 46 µM), hits mostly activators; further: nearly all actives have a fitted effect of over 60% in size
#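 HEK293T cells expressing luciferase-tagged ELG1 were exposed to compound or DMSO vehicle for 16 hr at 37 °C and 5% CO2. Luciferase activity was then measured with ONE-Glo after 30 min at room temperature.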
# NPC1 promoter act: activators of NPC1 promoter; Huh7 NPC1 promoter luciferase reporter, 24 h; Potency, µM (titrated, usually from 9.22 µM), hits mostly activators; 320,000 tested, 2.4% active; further: nearly all actives have a fitted effect of over 60% in size
#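 In 1536-well qHTS, Huh7 cells harboring an NPC1 promoter–luciferase construct received compound for 24 h; activation was quantified by luminescence following luciferase reagent addition.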
# SMN2 splice enh: enhancers of SMN2 splice variant expression; HEK293 SMN2-luciferase splicing reporter, luminescence, 30-36 h; Potency, µM (titrated, usually from 46.1 µM), usual class: activators; 210,000 tested, 2.8% active; AID 1458; further: nearly all actives have a fitted effect of over 55% in size
#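 HEK293 cells carry an SMN2 minigene-luciferase reporter in which exon 7 inclusion puts luciferase in frame. Cells were seeded at 2000 cells/well, attached for 10-12 hours, then exposed to compounds for 30-36 hours at 37C before ONE-Glo luminescence.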
# FLuc modulator: counter-screen for miR-21 project: firefly luciferase inhibitors or activators; P08659; purified FLuc, Km substrates, luminescence inhibition; Potency, µM (highest dose often 57.5 µM), actives largely listed as inhibitors; 360,000 tested, 6.9% active; AID 588342; further: nearly all actives have a fitted effect of over 55% in size
# Target sequence (P08659 whole entry, looked up): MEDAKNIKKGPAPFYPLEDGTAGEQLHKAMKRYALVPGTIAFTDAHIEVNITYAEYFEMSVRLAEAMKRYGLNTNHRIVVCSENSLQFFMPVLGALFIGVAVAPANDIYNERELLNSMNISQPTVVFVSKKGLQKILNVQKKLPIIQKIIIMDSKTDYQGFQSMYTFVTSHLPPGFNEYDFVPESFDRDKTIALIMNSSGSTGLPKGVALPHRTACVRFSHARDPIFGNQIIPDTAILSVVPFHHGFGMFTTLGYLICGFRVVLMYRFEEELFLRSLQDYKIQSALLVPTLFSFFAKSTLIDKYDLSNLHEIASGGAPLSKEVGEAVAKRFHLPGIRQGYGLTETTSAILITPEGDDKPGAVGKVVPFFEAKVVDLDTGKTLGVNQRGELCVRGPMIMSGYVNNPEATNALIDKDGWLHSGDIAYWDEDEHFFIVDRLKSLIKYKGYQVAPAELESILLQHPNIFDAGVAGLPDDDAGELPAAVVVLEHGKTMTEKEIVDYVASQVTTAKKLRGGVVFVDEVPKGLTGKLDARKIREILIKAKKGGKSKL
#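 Biochemical qHTS of compounds, final roughly 60 µM downward over six points, against 10 nM purified firefly luciferase using Km concentrations of substrates (10 uM D-luciferin, 10 uM ATP) in Tris acetate pH 7.5 buffer; luminescence output.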
# Numbers stand for hits; n = inactive; u = inconclusive; x = no result shown; [ ] = another dose, or the depositor's remark. The call rests on the fitted dose curve; in most records, active means well fitted curve in the direction sought with a large enough effect; inconclusive means small, poorly fitted or top-dose-only effect, or another doubt; inactive means no such curve, though single readings can be large; an effect the other way counts as inactive or inconclusive.
SMILES,KinaseGlo FLuc,Rab9 prom act,ELG1 genotoxic,NPC1 promoter act,SMN2 splice enh,FLuc modulator
Cc1cccc(-c2nc3ccccc3c(=O)[nH]2)c1,x,3.2µM,u,2.8µM,x,11µM
Cc1cccc(N2CCN(S(=O)(=O)c3cnc[nH]3)CC2)c1C,n,n,n,n,n,n
O=[N+]([O-])c1ccc(O)c(/C=N/n2cnc3ccccc32)c1,n,n,n,n,n,27µM
C=CCN1C(=O)C(C)(C)Nc2ccccc21,n,n,n,n,n,n
C[C@@H](NC(=O)[C@@H]1Cc2ccccc2CN1)C(=O)Nc1ccc2c(c1)OCCO2,x,n,u,n,x,21µM
Cc1cccc(NC(=O)c2cccc(NC3=NC4CS(=O)(=O)CC4S3)c2)c1 (centres undefined),x,n,n,n,x,n
COCCNc1cc(C)nc2cc(-c3ccc(C)cc3)nn12,n,u,u,u,n,6.01µM
COC(=O)[C@]12C(=O)NC[C@H](CN1c1ccc(C(F)(F)F)cc1)N2C,x,x,n,x,x,x
O=C(Cn1ccc2ccccc2c1=O)NCC(=O)N1CCN(c2ccc(F)cc2)CC1,x,n,n,n,x,n
Cc1ccc(Nc2n[nH]c(C)c2[N+](=O)[O-])cc1,n,3.5µM,n,2.8µM,18µM,19µM
CC(C)c1cccc(C(C)C)c1NC(=O)COC(=O)c1ccc2c(c1)S(=O)(=O)c1ccccc1C2=O,n,n,n,n,n,n
CCOc1ccccc1-c1noc(CSc2nnc(-c3ccncc3)n2-c2ccc(F)cc2)n1,x,x,x,x,n,n
CNC(=O)[C@@]1(Cc2ccccc2)C=C[C@@H](C)N1C(=O)OC,n,x,x,x,n,x
Cc1cc(OCC(O)CN2CCc3ccccc3C2)cc(C(C)C)c1 (centres undefined),x,n[1.84 µM],n,n,x,n
CCCc1ccc2oc(C(=O)NCc3nnc(C)o3)c(C)c2c1,x,2.82µM,9.2µM,2µM,x,9.53µM
CCOC(=O)N/N=C/c1cc(C)n(-c2ccccc2)c1C,n,u,u,n,n[1.84 µM],11µM
CC(C)(C)C(=O)Nc1nnc(SCc2ccc(F)cc2)s1,n,n,u,n,n,u
O=C(/C=C/c1ccc(-c2ccccc2[N+](=O)[O-])o1)c1ccco1,n,u,n,n,n,19µM
Cc1cc(NC(=O)/C=C/c2ccccc2Cl)n(-c2nc3ccccc3[nH]2)n1,n,2µM,n,u,11µM,1.3µM
CCCc1cc(C(=O)Nc2ccc(F)cc2F)no1,n,u,11.6µM,n,n,10.7µM
COc1ccc(Cl)cc1NC(=O)COC(=O)C1CCCCC1,x,n,n,n,x,15µM
O=C(c1ccc(OC(F)(F)F)cc1)c1ncc[nH]1,x,3.5µM,u,u,x,u
Cc1cccc(C(=O)Nc2sc3c(c2C(=O)O)CCCC3)c1,x,n,n,n,n,15µM
Cc1cc(NS(=O)(=O)c2ccc(NC(=O)/C=C/c3ccccc3)cc2)no1,x,n,n,n,x,u
CCc1cc(C(=O)Nc2ccccc2)cs1,n,2.2µM,u,n,n,n[2.3 µM]
SMILES,KinaseGlo FLuc,Rab9 prom act,ELG1 genotoxic,NPC1 promoter act,SMN2 splice enh,FLuc modulator
O=C(COc1ccc(Cl)cc1Cl)N/N=C/c1ccc[nH]1,x,n,n,n,x,13.5µM
CCOc1ccc(N(C(C)C(=O)NCCSc2ccc(C)cc2)S(C)(=O)=O)cc1 (centres undefined),x,x,x,x,n,n
CC(C)c1ccc(NC(=O)c2cccc(Br)c2)cc1,n,0.71µM,21µM,1.4µM,14µM,3µM
O=C1NN(c2ccccc2)C(=O)/C1=C\c1ccccc1,x,n,n,n,x,16.9µM
Clc1ccc(OCc2cn3ccccc3n2)c2ncccc12,n,2.82µM,u,3.55µM,x,12µM
COCCn1cnc2c1c(=O)n(CC(=O)O)c(=O)n2Cc1ccccc1,x,n,n,n,x,n
CCOc1ccc(/C=C2\SC(=S)N(CCC(=O)Nc3ccc(C(=O)O)cc3)C2=O)cc1,x,n,n,n,x,2.69µM
CCc1ccccc1N(CC)C(=O)c1cc2c(s1)-c1ccccc1SC2,x,x,x,x,n,n
COc1ccc(CN2CCCC(C(=O)N3CCCC3)C2)c(OC)c1 (centres undefined),x,n,n,n,x,n
Cc1ccc(OCc2cc(C(=O)NC(C)Cc3cnccn3)no2)cc1C (centres undefined),x,n,n,n,x,n
S=c1[nH]nc(-c2ccccc2Br)n1Cc1ccccc1,x,n,n,n,x,n
O=C(NC1CCN(S(=O)(=O)c2ccccc2)CC1)c1cccc(F)c1,x,n,n,n,x,n
CC(C)CN1C(=O)c2ccc(C(=O)Nc3nccs3)cc2C1=O,n,u,u,u,n,6.75µM
O=C(Nc1ccc(F)cc1F)c1cc2ccccc2oc1=O,x,1.8µM,4.6µM,2µM,x,0.76µM
Cc1nc2c(-c3ccccc3)c(C)nn2c(N)c1-c1ccccc1,n,1.6µM,u,2.2µM,13µM,1.1µM
Cc1cc(Nc2ccccc2)nc2cc(O)ccc12,n,n,n,n,n,17µM
C=CCC1(CC=C)CCCN1C(=O)c1cc(COc2ccc(F)c(F)c2)on1,x,n,n,n,x,n
O=c1c2c(nc3cc(-c4ccccc4Cl)[nH]n13)CCS2,n,3.55µM,u,u,15.8µM,8.49µM
O=c1cc(Cl)[nH]c(=O)n1CCNc1ncc(C(F)(F)F)cc1Cl,n,3.2µM,n,u,u,13µM
Cn1c(=O)n(Cc2ccccc2Br)c2ccccc21,n,n,n,n,n,n
CCOc1ccc(NC(=O)CCc2ccc(C)o2)cc1,x,n,n,n,x,n
COc1ccc(CNC(=O)c2ccc(CSc3nc4ccncc4n3Cc3ccccc3F)cc2)cc1,x,x,x,x,n,n
Cc1sc(NC(=O)c2ccccc2)c(C#N)c1-c1ccccc1,n,1.6µM,u,2.8µM,8.9µM,2.4µM
CC1=C(c2ccc(C)c(C)c2)S(=O)(=O)N=C1N1CCC(C(=O)NCc2ccc(Cl)cc2)CC1,x,x,x,x,n,n
NS(=O)(=O)c1ccc(CCNC(=O)CN2CCCCCC2)cc1,n,n,n,n,n,n
SMILES,KinaseGlo FLuc,Rab9 prom act,ELG1 genotoxic,NPC1 promoter act,SMN2 splice enh,FLuc modulator
Cc1cccc(-c2noc(CCCOc3ccc(Cl)cc3Cl)n2)c1,n,n,n,n,n,n
COC(=O)c1cn(C(=O)OC)c2ccccc12,n,n,n,n,n,n
COc1ccc(OC)c(/C=N/NC(=O)c2ccncc2)c1,x,n,n,n,x,n
NC(=O)COc1ccc2oc(-c3ccccc3)cc(=O)c2c1,n,u,u,u,n,12µM
CN(C)CCCNC(=O)c1ccc(-c2nc(-c3ccc(Cl)cc3)cs2)cc1,n,u,u,u,n,u
CCOCCCNC(=O)C1CCC(=O)N1CCc1ccccc1 (centres undefined),n,n,n,n,n,n
COc1cc(C(=O)Nc2ccc3nc4n(c(=O)c3c2)CCCC4)ccc1Br,x,n,n,n,x,n
COCC(C)N=C1SCCN1Cc1ccccc1 (centres undefined),x,n,n,n,x,n
